Reference: the supplement of paper PMC9433436
± gives the standard deviation of the averaged measurements. The full ranking holds about 4,100 sequences; the median of “relative kcat/Km (krel) vs genomic leader AAAGAU” is about 1.7, and the highest 2% start at about 6.5. The full list was thinned out, with the highest values kept by preference.

Target: T1, E. coli RNase P holoenzyme (M1 P RNA + rnpA protein) (UniProt P0A7Y8)
T1 sequence: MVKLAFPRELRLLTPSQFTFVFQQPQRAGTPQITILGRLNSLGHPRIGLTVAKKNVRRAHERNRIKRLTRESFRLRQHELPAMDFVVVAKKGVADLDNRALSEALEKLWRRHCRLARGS
Test: relative kcat/Km (krel) vs genomic leader AAAGAU (relative (reference leader = 1)); higher = faster RNase P cleavage
Experimental: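 HTS-Kin: a pool of ptRNA-Met (21C construct) with all 4096 combinations of 5' leader nucleotides N(-6) to N(-1) was processed in vitro by E. coli RNase P (P RNA + rnpA/C5 protein) under multiple-turnover conditions at 37 C, pH 8, 17.5 mM MgCl2. Residual substrate was Illumina-sequenced at several fractions reacted, and relative kcat/Km (krel) was computed by internal competition kinetics, calibrated to the genomic leader (AAAGAU = 1). The listed hexamer is the varied N(-6)..N(-1) leader (DNA letters), and it sits between a fixed 5' stem-loop flank (GCAUGCACGAAAGUGCGUGCUAUGAA) and the mature tRNA-Met starting GGCUACGUAGCUCAGUUGG. Two technical replicates are averaged.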

[1] = fraction of substrate reacted: ~9-10% (9.79% repeat 1, 9.1% repeat 2)
[2] = fraction of substrate reacted: ~13-16% (15.68% repeat 1, 13.17% repeat 2)
[3] = fraction of substrate reacted: ~26-29% (28.66% repeat 1, 26.4% repeat 2)

Sequence	relative kcat/Km [1]	relative kcat/Km [2]	relative kcat/Km [3]
TTCCAC	5.3 ± 2	6.51 ± 1.3	9.46 ± 4.2
CCTTAC	3.84 ± 2.1	4.83 ± 0.16	5.67 ± 1.9
TAATTA	2.15 ± 1.5	2.05 ± 0.57	2.99 ± 1.1
ACAAAC	1.92 ± 1.6	1.88 ± 1.1	2.42 ± 0.36
GTCCTA	3.11 ± 1.4	3.47 ± 0.34	4.9 ± 1.2
CAAAGC	1.07 ± 0.26	1.12 ± 1.1	1.94 ± 1.2
GGATAT	1.83 ± 0.13	2.63 ± 0.49	3.4 ± 1.9
AACAAA	3.32 ± 2.3	3.9 ± 0.11	5.24 ± 1.1
ACTTTA	1.56 ± 0.72	1.89 ± 0.44	2.18 ± 0.5
TTCAGT	–	2.35 ± 1.7	3.37 ± 2.9
ATCGAC	3.59 ± 0.99	4.75 ± 0.93	6.92 ± 2
ACCCAC	3.6 ± 1.7	3.71 ± 0.7	5.48 ± 1.8
TCCTAT	4.03 ± 0.47	6.02 ± 0.85	9.38 ± 4.8
CTATAA	3.33 ± 1.3	3.72 ± 0.51	4.92 ± 1.3
CGCTAT	3.49 ± 0.87	4.44 ± 1.6	5.95 ± 2.4
ATCCCT	2.7 ± 0.55	3.48 ± 0.4	4.42 ± 1.8
GACTCG	1.8 ± 1.4	1.87 ± 0.13	3.21 ± 0.58
GGGTAA	1.51 ± 0.8	1.31 ± 0.21	1.46 ± 0.55
TCAAAA	2.12 ± 1.1	1.64 ± 0.34	2.89 ± 1.2
TCGTCA	2.78 ± 1.8	2.51 ± 0.12	3.63 ± 1.3
CTTAAC	2.53 ± 1.3	2.52 ± 0.82	3.93 ± 1.3
TACACG	2.67 ± 2.1	2.37 ± 0.74	3.55 ± 0.64
TTTTTT	3.31 ± 1.9	3.41 ± 0.27	4.9 ± 1.7
CATTCA	2.03 ± 0.96	2.26 ± 0.27	2.76 ± 0.83
GACTAG	1.77 ± 1.4	2.58 ± 0.6	4.67 ± 1.3
TTGCTA	2.11 ± 1.3	1.43 ± 0.11	2.24 ± 0.7

Sequence	relative kcat/Km [1]	relative kcat/Km [2]	relative kcat/Km [3]
AGTAAT	2.83 ± 0.62	3.38 ± 0.27	5.07 ± 2.3
CAATAT	3.27 ± 0.33	4.46 ± 0.96	6.37 ± 3
TTTCAC	3.76 ± 1.6	4.95 ± 0.89	6.83 ± 2.6
TAATCG	–	0.624 ± 0.13	1.73 ± 0.43
AACAAC	2.99 ± 0.85	3.22 ± 0.17	4.45 ± 1.8
TAGTAA	3.7 ± 0.66	4.78 ± 0.65	6.72 ± 3
GGAGCC	1.22 ± 0.046	0.902 ± 0.094	1.3 ± 0.38
TACAGT	–	–	2.94 ± 2.7
AGAGGG	–	–	0.989 ± 0.85
TGTCAT	3.5 ± 1.3	4.28 ± 1.1	6.84 ± 3.2
TCATAG	1.97 ± 1.4	1.66 ± 0.34	3.6 ± 0.47
TATTGA	3.87 ± 0.33	4.42 ± 1.1	6.93 ± 3.1
TAGTAC	4.35 ± 1.3	5.28 ± 0.82	7.85 ± 3.4
GTCACG	–	1.84 ± 0.86	3.97 ± 0.54
TTTCAT	4.15 ± 1.4	5.11 ± 0.89	7.53 ± 3.4
CGATAC	3.25 ± 1.4	4.04 ± 1	5.79 ± 2.4
TACGCC	3.64 ± 0.043	5.35 ± 1.7	7.66 ± 3.3
TGTAGG	–	0.426 ± 0.27	1.61 ± 0.48
CTCTAA	4.48 ± 1.2	6.21 ± 1.1	8.82 ± 3.7
GTCGAC	3.76 ± 0.29	5.92 ± 1.9	9.01 ± 3.7
CGCGCA	1.86 ± 0.068	2.64 ± 0.045	3.31 ± 0.91
TCGTCC	3.8 ± 0.41	5.03 ± 1.6	6.93 ± 3.5
ATATAT	3 ± 0.9	4.49 ± 0.51	6.84 ± 3.3
GGGATG	0.585 ± 0.41	–	0.779 ± 0.15
AGCCTA	2.05 ± 0.87	1.97 ± 0.57	2.57 ± 0.69
CGCCAA	2.95 ± 0.91	3.15 ± 0.75	5.09 ± 1.8

Sequence	relative kcat/Km [1]	relative kcat/Km [2]	relative kcat/Km [3]
TCACAC	3.8 ± 1.1	4.7 ± 1.1	5.86 ± 2
AACTAC	3.89 ± 1.7	4.66 ± 0.63	6.38 ± 2.5
CTGCCT	2.67 ± 0.64	1.47 ± 0.29	1.91 ± 0.022
CATCGT	–	–	1.54 ± 1.2
CCTACG	–	–	1.4 ± 0.03
ATAACT	1.28 ± 0.37	1.21 ± 0.2	1.79 ± 0.75
ATCAGG	0.528 ± 0.016	–	1.41 ± 0.062
TTCCAG	2.51 ± 1.5	3.27 ± 0.64	5.49 ± 1.9
TCCTCC	3.65 ± 1.8	4.58 ± 1.2	6.57 ± 2.7
GCCTCC	2.78 ± 1.2	3.32 ± 0.14	5.33 ± 1.8
GACCAT	3.62 ± 2.1	3.91 ± 0.13	5.96 ± 1.9
GTCCCC	2.87 ± 2.5	4.17 ± 0.82	5.29 ± 1.4
GTCTTG	2.05 ± 1.9	1.96 ± 0.21	3.58 ± 0.69
GGTAGA	2.41 ± 0.65	2.19 ± 0.26	3.13 ± 1.6
TGCATC	2.12 ± 1.2	1.5 ± 0.48	2.05 ± 0.7
TCCAAC	3.85 ± 2	4.11 ± 0.11	5.77 ± 1.9
TACTGT	0.799 ± 0.45	1.56 ± 1.4	1.19 ± 0.64
GTTTGC	2.91 ± 0.62	3.18 ± 0.81	5.13 ± 1.9
TTGCGA	1.1 ± 0.36	1.53 ± 0.44	1.91 ± 0.14
CTTTAA	3.07 ± 1.6	3.8 ± 0.23	5.72 ± 2
CTCAGT	1.02 ± 0.51	1.91 ± 1.4	2.13 ± 1.4
TAAACA	1.85 ± 0.81	1.35 ± 0.24	1.75 ± 0.52
CCCCGC	2.14 ± 1.4	2.8 ± 0.83	4.54 ± 1.6
AGCTGG	–	0.38 ± 0.056	0.572 ± 0.15
GGGGCC	0.798 ± 0.048	0.576 ± 0.47	0.579 ± 0.14
TTCAGG	1.31 ± 0.71	1.12 ± 0.87	2.76 ± 0.9

Sequence	relative kcat/Km [1]	relative kcat/Km [2]	relative kcat/Km [3]
TTCGCC	4.66 ± 1.2	6.09 ± 1.6	9.48 ± 3.8
TTCCCT	3.18 ± 0.59	4.37 ± 1.1	6.18 ± 2.6
TCATCT	2.18 ± 1.2	2.78 ± 0.36	4.09 ± 1
CCCTTC	3.11 ± 1.4	3.36 ± 0.74	4.51 ± 1.3
CCGGTA	1.49 ± 0.78	1.25 ± 0.69	–
AATACC	1.49 ± 0.43	1.431 ± 0.0097	1.56 ± 0.25
GTCGGA	–	1.67 ± 1.1	1.51 ± 1.2
ACATCT	2.62 ± 1.1	3.25 ± 0.78	4.12 ± 1.9
TCCTTA	3.84 ± 1.5	4.61 ± 0.54	6.32 ± 2.4
TACATA	3.93 ± 2	4.55 ± 0.65	6.5 ± 2.8
GTAGCC	1.99 ± 0.12	1.48 ± 0.66	2.13 ± 0.51
TCGTAA	3.3 ± 0.9	3.79 ± 0.62	6.16 ± 2.7
ATCGAA	3.16 ± 0.35	5.71 ± 1.4	8.19 ± 3.6
GTCAGC	4.18 ± 1.7	5.29 ± 0.92	7.22 ± 2.9
TGCAGA	1.65 ± 0.82	2.24 ± 0.094	2.7 ± 0.68
CTCTGT	0.825 ± 0.31	1.81 ± 1.4	2.05 ± 1.6
TGAGGA	0.562 ± 0.032	–	1.42 ± 0.78
GTCGAA	4.23 ± 1.8	5.6 ± 0.65	8.71 ± 2.8
CTCATG	–	1.28 ± 0.22	3.1 ± 0.052
TGATTA	2.2 ± 0.59	2.91 ± 0.12	3.73 ± 1.7
TATTCT	3.27 ± 1.2	4.15 ± 0.4	5.78 ± 2.3
GCCGCC	2.33 ± 1.2	3.21 ± 1.2	5.43 ± 2.6
GTCATG	–	1.48 ± 0.37	3.5 ± 0.91
CACTAT	4.78 ± 1.4	6.06 ± 2	8.37 ± 3.9
ATTTAC	4.31 ± 1.7	4.75 ± 0.58	6.43 ± 2.2
TCAGCT	1.54 ± 0.23	0.491 ± 0.47	1.24 ± 0.075

Sequence	relative kcat/Km [1]	relative kcat/Km [2]	relative kcat/Km [3]
AATTAG	–	1.34 ± 0.23	3.09 ± 1.5
AATCAT	3.17 ± 2	2.88 ± 0.24	4.38 ± 1.7
GCTGTC	1.58 ± 0.93	0.624 ± 0.091	0.9566 ± 0.0067
GGCAAC	2.31 ± 1.6	2.29 ± 0.56	3.36 ± 0.68
GGATAA	1.77 ± 0.4	2.37 ± 0.4	2.82 ± 1.2
TCCGAT	2.34 ± 0.53	2.91 ± 1.4	4.01 ± 1.3
TACGAA	2.87 ± 0.059	5.68 ± 1	8.44 ± 3.8
TGTTGC	2.72 ± 0.32	2.95 ± 0.082	4.88 ± 1.9
CTCGCC	4.36 ± 1.6	5.23 ± 1.7	7.26 ± 2.8
ATCCCA	2.69 ± 1.7	2.52 ± 0.24	3.52 ± 0.92
GACTTC	3.65 ± 0.53	4.38 ± 2.1	6.22 ± 3.3
GATGAG	–	–	0.577 ± 0.44
TCACAT	3.6 ± 1.2	4.18 ± 0.55	6.08 ± 2.7
CGGATT	–	–	0.799 ± 0.34
CCTTCA	1.71 ± 1.4	1.18 ± 0.065	1.84 ± 0.056
AACGAA	2.84 ± 0.7	3.68 ± 0.69	5.36 ± 1.9
GACAAA	4.01 ± 1.6	4.49 ± 0.5	6.91 ± 2.5
CGTATA	2.37 ± 0.34	2.75 ± 0.17	3.94 ± 1.5
TTCTGG	0.949 ± 0.38	0.819 ± 0.094	1.66 ± 0.46
TGCATT	0.949 ± 0.79	1.93 ± 1.2	2.68 ± 1.7
GAATAT	2.99 ± 0.33	4.3 ± 0.79	6.29 ± 3.4
TGCTGC	1.63 ± 0.12	1.51 ± 1.2	2.71 ± 1
ATCCGG	–	0.394 ± 0.063	0.881 ± 0.16
TGCCAT	2.8 ± 0.93	2.89 ± 0.61	4.45 ± 1.8
